This passage reports z-score results from PubChem BioAssay.

Molecules are shown by their SMILES. Unmarked numbers belong to inactive results.

This assay can be described thus: growth effects on S. cerevisiae YJM789 – YJM789 clinical isolate, OD600, 24 h, basal, primary screen (AID 1089).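 Note: growth of clinical yeast isolate S. cerevisiae YJM 789 seeded 1000 cells per well; test concentration not given here.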 As to conditions: higher = more signal, called active from +8 up or from −8 down.
Take `C=C(/C(=C/C[C@H](OC(C)=O)c1ccccc1OCCO)c1cc(C(=O)OC)ccc1OC)C(C)C`: the z-score is 0.946. For `C[N+](C)(C)CCCC[C@@H]1NC(=O)[C@H]2C[C@@H](C(=O)NCCCCCCN)[C@@H](c3ccc(O)cc3)N2C1=O` the value was 0.731; for `COc1ccccc1CN1C(=O)c2ccccc2[C@](Cc2ccccc2I)(C(=O)NCC(F)(F)F)[C@@H]1c1ccc(CO)cc1`, -0.23; for `O=C(NCc1ccccc1)[C@@H]1c2ccccc2C(=O)N(Cc2ccccc2C(F)(F)F)[C@H]1c1ccc(CO)cc1`, 0.397.

Turning to `COC(=O)[C@H](Cc1ccccc1)N1CC(/C=C/C2CC2)=C[C@H]1[C@H](O)Cc1ccccc1`, the z-score is -0.457. For `CCOC(=O)C1=CC[C@@H](c2ccc(OCc3ccccc3)c(OC)c2)N(S(=O)(=O)c2ccc(C)cc2)[C@H]1c1ccc(SC)cc1` the value was -0.448.

For `COc1cccc(/C=C/C=O)c1`, the z-score was 1.95. `CC(=O)NCCCC[C@@H]1NC(=O)[C@H]2C[C@@H](C(=O)NCCCC[N+](C)(C)C)[C@@H](c3cccc(OCCO)c3)N2C1=O`: the z-score is -0.369.

In the case of `O=C1C2C=CC(C(O)c3ccccc3)N(Nc3ccccc3F)C2C(=O)N1c1ccccc1` (stereo unspecified), the z-score was 0.181. For the molecule `CCOC(=O)C[C@H]1[C@H](OC(=O)c2ccccc2-c2ccccc2)[C@@H](NC(=O)c2ccc(-c3ccccc3)cc2)c2cc(OCCCO)ccc2N1C(=O)c1ccc2ccccc2n1`, the z-score is 0.214.

As to `CO[C@]12C=C(Br)[C@@H](C[C@@H]1c1cccc(C)c1)[C@@]1(CO1)C2=O`, the z-score was -0.354.
